Measured values taken from PMC7862700, “An all-to-all approach to the identification of sequence-specific readers for epigenetic DNA modifications on cytosine”.

Legend:
Assay in all cases: DAPPL (digital affinity profiling via proximity ligation, sequencing); 10 mM Tris-HCl pH 7.5, 50 mM NaCl, 1 mM DTT, 4% glycerol, room temperature, 30 min; GST-TFs on glutathione beads, 16-mer random dsDNA library, 0.1% formaldehyde crosslink after washing; high values mean tight binding
Conditions in all cases: protein: recombinant; tags: N-terminal GST; dsDNA, one strand shown
FLI1 = target: T1, FLI1 (Homo sapiens, UniProt Q01543 1-452)
T1 sequence: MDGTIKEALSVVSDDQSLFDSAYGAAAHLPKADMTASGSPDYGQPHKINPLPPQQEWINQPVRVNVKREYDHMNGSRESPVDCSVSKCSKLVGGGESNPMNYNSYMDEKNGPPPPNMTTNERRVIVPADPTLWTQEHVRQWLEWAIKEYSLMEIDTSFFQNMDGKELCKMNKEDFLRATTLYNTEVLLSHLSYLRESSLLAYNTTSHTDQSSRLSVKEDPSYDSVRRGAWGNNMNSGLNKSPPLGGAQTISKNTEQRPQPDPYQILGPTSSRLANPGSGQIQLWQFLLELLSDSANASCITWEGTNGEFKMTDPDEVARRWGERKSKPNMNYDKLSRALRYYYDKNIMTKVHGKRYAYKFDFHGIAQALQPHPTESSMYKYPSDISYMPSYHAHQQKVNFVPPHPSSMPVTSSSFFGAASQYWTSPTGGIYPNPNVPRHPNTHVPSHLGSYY
How it was run: (§1)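 Sequencing on an Illumina NextSeq500 followed washing, crosslinking with 0.1% formaldehyde, proximity ligation (BsaI/T4 ligase, 1 h, 37 °C) and PCR amplification of pools that had been incubated for 30 min at room temperature with 200 nmole of a random double-stranded 16-mer DNA library in Tris/NaCl/DTT/glycerol buffer. Each pool held DNA-barcoded human transcription factors, expressed in yeast as GST fusions and captured on glutathione beads, plus a tag-only sample. Binding signal is a hexamer's read frequency for a factor divided by its frequency in the tag-only sample.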

ELK1 = target: T2, ELK1 (Homo sapiens, UniProt P19419 1-428)
T2 sequence: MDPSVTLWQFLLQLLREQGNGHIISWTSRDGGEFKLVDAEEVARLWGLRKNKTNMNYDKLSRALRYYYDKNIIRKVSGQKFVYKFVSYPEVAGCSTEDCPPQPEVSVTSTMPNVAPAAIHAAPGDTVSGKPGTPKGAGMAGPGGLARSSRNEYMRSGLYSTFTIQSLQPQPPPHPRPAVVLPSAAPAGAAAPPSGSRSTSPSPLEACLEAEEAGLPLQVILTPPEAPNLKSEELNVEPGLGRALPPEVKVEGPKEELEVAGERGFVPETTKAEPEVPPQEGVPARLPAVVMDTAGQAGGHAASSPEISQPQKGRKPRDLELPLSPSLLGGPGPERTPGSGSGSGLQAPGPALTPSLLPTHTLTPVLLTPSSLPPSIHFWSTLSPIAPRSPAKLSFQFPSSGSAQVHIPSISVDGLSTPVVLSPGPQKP
How it was run: as §1

GABPA = target: T3, GABPA (Homo sapiens, UniProt Q06546 1-454)
T3 sequence: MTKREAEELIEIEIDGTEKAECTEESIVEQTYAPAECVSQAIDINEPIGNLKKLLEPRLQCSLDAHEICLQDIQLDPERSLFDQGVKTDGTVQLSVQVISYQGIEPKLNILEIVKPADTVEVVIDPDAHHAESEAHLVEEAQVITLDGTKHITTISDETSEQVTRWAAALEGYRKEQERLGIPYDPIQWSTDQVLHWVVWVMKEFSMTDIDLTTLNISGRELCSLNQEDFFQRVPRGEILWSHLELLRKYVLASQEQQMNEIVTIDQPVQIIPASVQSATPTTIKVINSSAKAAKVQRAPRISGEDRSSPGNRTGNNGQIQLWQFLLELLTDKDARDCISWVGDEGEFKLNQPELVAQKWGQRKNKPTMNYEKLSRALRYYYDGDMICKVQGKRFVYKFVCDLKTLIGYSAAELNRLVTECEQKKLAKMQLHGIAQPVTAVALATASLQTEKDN
How it was run: as §1

ERG = target: T4, ERG (Homo sapiens, UniProt P11308 1-479)
T4 sequence: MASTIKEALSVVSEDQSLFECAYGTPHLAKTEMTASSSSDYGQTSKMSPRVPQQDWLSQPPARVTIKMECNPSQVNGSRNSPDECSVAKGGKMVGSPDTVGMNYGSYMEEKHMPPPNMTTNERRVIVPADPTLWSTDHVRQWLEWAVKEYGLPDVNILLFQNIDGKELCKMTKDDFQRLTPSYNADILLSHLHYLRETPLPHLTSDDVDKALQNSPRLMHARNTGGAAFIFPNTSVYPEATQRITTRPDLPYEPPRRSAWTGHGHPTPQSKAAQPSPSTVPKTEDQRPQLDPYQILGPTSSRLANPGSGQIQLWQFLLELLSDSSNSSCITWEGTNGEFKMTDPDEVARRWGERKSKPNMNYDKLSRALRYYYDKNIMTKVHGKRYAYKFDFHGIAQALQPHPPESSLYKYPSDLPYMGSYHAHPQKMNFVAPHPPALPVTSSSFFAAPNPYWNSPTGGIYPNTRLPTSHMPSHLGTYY
How it was run: as §1

ELF1 = ELF1 (Homo sapiens, UniProt P32519 1-619)
How it was run: as §1

EHF = target: T5, EHF (Homo sapiens, UniProt Q9NZC4 1-300)
T5 sequence: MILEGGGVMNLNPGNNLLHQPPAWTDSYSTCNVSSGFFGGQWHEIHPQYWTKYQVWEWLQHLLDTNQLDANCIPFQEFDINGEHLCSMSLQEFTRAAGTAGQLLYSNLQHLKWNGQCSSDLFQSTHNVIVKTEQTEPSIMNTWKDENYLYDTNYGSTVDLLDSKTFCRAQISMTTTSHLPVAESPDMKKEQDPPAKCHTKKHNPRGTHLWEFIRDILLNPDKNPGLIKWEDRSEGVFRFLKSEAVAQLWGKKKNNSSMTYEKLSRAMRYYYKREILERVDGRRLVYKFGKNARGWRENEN
How it was run: as §1

SPI1 = SPI1 (Homo sapiens, UniProt P17947 1-270)
How it was run: as §1

SPIB = SPIB (Homo sapiens, UniProt Q01892 1-262)
How it was run: as §1

ELK3 = target: T6, ELK3 (Homo sapiens, UniProt P41970 1-407)
T6 sequence: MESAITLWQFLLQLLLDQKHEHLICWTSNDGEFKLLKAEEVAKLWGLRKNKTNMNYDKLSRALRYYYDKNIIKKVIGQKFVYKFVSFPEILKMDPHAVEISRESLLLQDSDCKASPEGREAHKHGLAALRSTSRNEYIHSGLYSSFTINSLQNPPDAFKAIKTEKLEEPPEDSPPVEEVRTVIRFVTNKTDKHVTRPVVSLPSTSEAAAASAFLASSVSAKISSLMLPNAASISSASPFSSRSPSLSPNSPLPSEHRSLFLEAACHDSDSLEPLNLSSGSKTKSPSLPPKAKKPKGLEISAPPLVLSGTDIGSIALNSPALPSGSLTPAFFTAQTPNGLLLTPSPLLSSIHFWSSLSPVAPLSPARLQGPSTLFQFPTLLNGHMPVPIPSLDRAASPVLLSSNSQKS
How it was run: as §1

Sequence of ELF1 (P32519 whole entry): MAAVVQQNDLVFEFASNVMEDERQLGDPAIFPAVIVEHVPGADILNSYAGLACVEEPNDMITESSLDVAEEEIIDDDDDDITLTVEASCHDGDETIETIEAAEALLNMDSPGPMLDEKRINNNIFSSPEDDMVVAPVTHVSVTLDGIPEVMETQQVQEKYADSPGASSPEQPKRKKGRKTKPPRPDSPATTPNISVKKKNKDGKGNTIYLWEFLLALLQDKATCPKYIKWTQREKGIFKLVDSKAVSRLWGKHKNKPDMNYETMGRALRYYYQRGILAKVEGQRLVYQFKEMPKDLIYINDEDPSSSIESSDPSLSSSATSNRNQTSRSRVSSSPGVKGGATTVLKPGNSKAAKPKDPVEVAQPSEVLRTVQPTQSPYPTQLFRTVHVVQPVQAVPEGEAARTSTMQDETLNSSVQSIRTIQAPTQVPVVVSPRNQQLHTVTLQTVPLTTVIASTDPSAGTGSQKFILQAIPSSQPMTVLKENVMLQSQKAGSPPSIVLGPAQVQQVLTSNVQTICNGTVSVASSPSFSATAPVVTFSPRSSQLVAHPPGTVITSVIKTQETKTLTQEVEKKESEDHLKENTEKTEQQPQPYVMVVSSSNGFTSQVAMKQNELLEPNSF
Sequence of SPIB (Q01892 whole entry): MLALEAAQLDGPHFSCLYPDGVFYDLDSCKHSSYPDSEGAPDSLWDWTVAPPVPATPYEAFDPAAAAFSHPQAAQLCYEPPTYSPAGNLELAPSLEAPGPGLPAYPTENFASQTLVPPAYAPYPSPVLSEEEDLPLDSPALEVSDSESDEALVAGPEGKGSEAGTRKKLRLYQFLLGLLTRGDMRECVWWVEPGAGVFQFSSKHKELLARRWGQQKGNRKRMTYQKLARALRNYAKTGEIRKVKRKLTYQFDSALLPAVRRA

TTATAC
binding signal (FLI1): 1.55 fold enrichment (6-mer frequency, TF over GST control)
binding signal (ELK1): 1.42 fold enrichment (6-mer frequency, TF over GST control)
binding signal (GABPA): 1.39 fold enrichment (6-mer frequency, TF over GST control)
binding signal (ERG): 1.35 fold enrichment (6-mer frequency, TF over GST control)
binding signal (ELF1): 1.4 fold enrichment (6-mer frequency, TF over GST control)
binding signal (EHF): 1.42 fold enrichment (6-mer frequency, TF over GST control)
binding signal (SPI1): 1.3 fold enrichment (6-mer frequency, TF over GST control)
binding signal (SPIB): 1.43 fold enrichment (6-mer frequency, TF over GST control)
binding signal (ELK3): 1.35 fold enrichment (6-mer frequency, TF over GST control)
